High-throughput results deposited in PubChem BioAssay by Sanford-Burnham Center for Chemical Genomics.
PHOSPHO1 block = PubChem AID 1565; recombinant PHOSPHO1, absorbance phosphatase assay; 290,000 tested, 1.1% active; Phosphoethanolamine/phosphocholine phosphatase (Homo sapiens), Q8TCT1; inhibition, % at 13.3 µM; in the data active = inhibition above about 60%
A3A deaminase = APOBEC3A ssDNA deaminase inhibitors, primary screen, selectivity assay for APOBEC3G inhibitor project, biochemical, FAM/TAMRA oligo cleavage fluorescence; 330,000 tested, 0.41% active; inhibition, % at 20 µM; AID 493011, 2011; recombinant A3A, FAM/TAMRA ssDNA deamination fluorescence;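 active = at least 40% inhibition at 20 µM here, with at most 30% in a related deaminase screen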;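 note: plate controls were A3A with DMSO for no effect and wells lacking A3A enzyme for full effect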
eIF4H inh = human eIF4H binding inhibitors, primary screen, translation initiation inhibitor project, biochemical, uHTS, fluorescence polarization; Eukaryotic translation initiation factor 4H (Homo sapiens), Q15056; AID 2012, 2009; inhibition, % at 35 µM; eIF4H fluorescence polarization binding assay; 290,000 tested, 0.94% active;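 note: calls also rest on retests at 20 µM and on dose response follow-up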
APOBEC3G inh = APOBEC3G DNA deaminase inhibitors, primary screen, biochemical, fluorescence, single-stranded DNA substrate, uHTS | DNA dC->dU-editing enzyme APOBEC-3G (Homo sapiens), Q9HC16 | recombinant A3G, ssDNA deamination FAM/TAMRA fluorescence | inhibition, % at 20 µM | 330,000 tested, 0.28% active | AID 493012, 2011;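 active = inhibition of at least 40% at 20 µM, with no more than 30% in the related APOBEC3A deaminase screen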;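 note: plate controls were DMSO wells with A3G for no effect and wells lacking A3G enzyme for full effect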
PABP1 MLLE inh = inhibitors of PABP1 MLLE–PAM2 peptide binding, primary screen, biochemical, fluorescence polarization, FITC-PAM2, GST-MLLE; Polyadenylate-binding protein 1 (Homo sapiens), P11940; inhibition, % at 20 µM; 360,000 tested, 0.36% active; AID 588489, 2011; in the data active = inhibition above about 35%, passing the limit was not always enough;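 note: plate controls were DMSO wells with GST-MLLE for no effect and wells lacking GST-MLLE protein for full effect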
PABP FP inh = PABP poly(A) RNA binding inhibitors, primary screen, biochemical, fluorescence polarization, uHTS; Polyadenylate-binding protein 1 (Homo sapiens), P11940; calls only at 35 µM; 290,000 tested, 1% active;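 note: calls also rest on retests at 20 µM and on dose response follow-up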
* marks the source's active call; other numbers are inactive results; i = inactive; u = inconclusive; x = no result shown; + = active, no number; ! = repeats disagree. Most compounds without a hit are left out; they make up all but 2.6% or so of the library. Unless noted, the rule behind the calls is not given here.

SMILES	PHOSPHO1 block	A3A deaminase	eIF4H inh	APOBEC3G inh	PABP1 MLLE inh	PABP FP inh
O=S(=O)(c1ccccc1)N1CCN2CCCC2C1 (stereo not drawn)	29	-4	96*	-5	4	+
Cc1cccc(N2C(=O)CC(=O)NC2=O)c1	-6	-3	69*	-3	-29	i
CCC(C)n1c(O)c(C=Nc2cccc(C(F)(F)F)c2)c(=O)[nH]c1=S (stereo not drawn)	5	-3	60*	-2	5	+
CCOC(=O)[C@]1(C#N)[C@@H]2C=CC(C(C)=O)=CN2[C@@H](C(N)=O)[C@@H]1c1ccsc1	0	-8	57*	-1	11	+
O=[N+]([O-])c1ccccc1Cl	x	-5	x	-12	11	x
CCN(CC)c1ccc(N=Cc2c(O)n(-c3cc(OC)ccc3OC)c(=O)[nH]c2=O)cc1	-8	-5	99*	-2	-96	+
Cc1cc(/C=C2\C(=O)NC(=O)N(c3ccc(F)cc3)C2=O)c(C)n1-c1ccc(C(=O)O)cc1	22	4	25	-3	-2	+
CCOC(=O)c1c(/N=C/c2c(O)n(-c3ccccc3F)c(=S)[nH]c2=O)sc2c1CCCC2	94*	-5	-7	4	-72	i
C[N+]1(C)C2CC[C@H]1CC(OC(=O)C(CO)c1ccccc1)C2 (stereo partly drawn)	x	-2	x	-4	-6	x
CCC[N+]12CCC(CC1)C(C(O)(c1ccccc1)c1ccccc1)C2 (stereo not drawn)	36	-2	-8	-6	6	i
O=C(N/N=C/c1c(O)n(Cc2ccc(F)cc2)c(=O)[nH]c1=O)c1ccccc1	-10	1	12	7	-9	i
CNC(=O)OCCc1nccn1C	-7	-1	4	-1	5	i
CCCC12CN3CCN(C1)CC(CCC)(C3)C2=O	-19	-1	-6	-8	-9	i
Cc1ccc(-n2c(O)c(/C=N/Nc3ccccc3)c(=O)[nH]c2=O)cc1C	-6	-3	-4	5	x	i
C=CCn1c(O)c(C(CC)=Nc2ccc(C(=O)O)cc2)c(=O)[nH]c1=O	8	-1	20	0	-1	i
CC(C(=O)O)N(C(=O)c1ccccc1)c1ccc(F)c(Cl)c1 (stereo not drawn)	29	3	1	4	5	i
CCCCn1c(O)c(C(C)=NCCc2c[nH]c3ccccc23)c(=O)[nH]c1=O	16	-2	84*	-6	-1	+
O=C(Cc1ccc(Cl)c(Cl)c1)NCC1(N2CCOCC2)CCCCC1	19	-1	-13	0	-3	i
Cn1c(O)c(C=NCCN2CCOCC2)c(=O)[nH]c1=S	15	3	5	-5	-8	i
COc1ccc(Cn2c(N)c(C(=O)NCc3ccco3)c3nc4ccccc4nc32)cc1OC	18	-3	12	-4	-30	i
O=C(O)Cn1cc(C=C2C(=O)NC(=O)NC2=O)c2ccccc21	33	-3	u	-11	10	+
CC(=O)OC1CCC2(C)C3CCC4(C)C(OC(C)=O)CCC4C3C(C)C2(O)C1 (stereo not drawn)	x	x	x	x	6	x
CC1=C(C)CC2(CC1)C(=O)NC(=O)NC2=O	x	x	x	x	0	x
CNc1cc(Cl)c2nonc2c1[N+](=O)[O-]	2	x	23	x	40*	i
Cc1cc(=O)oc2cc(OCC(=O)N3CCC(C(=O)O)(c4ccccc4)CC3)ccc12	13	-2	-3	22	4	i
Cc1ccccc1-n1c(C)cc(/C=C2/C(=O)NC(=O)N(Cc3ccco3)C2=O)c1C	24	2	u	-5	-18	+
CCc1ccc(N2C(=O)NC(=O)C(Cc3ccc(OC)cc3OC)C2=O)cc1 (stereo not drawn)	95*	-2	-7	-7	-2	i
CC[N+]12CCC(CC1)C(=C(c1ccccc1)c1ccccc1)C2	-3	2	3	-3	-16	i
